31 compounds from PubChem BioAssay can be followed below.

Values without a mark were called inactive. How the calls were made is not given here.

This assay has as its system Aerobactin synthetase IucA (Klebsiella pneumoniae hvKP1). In words: IucA enzyme inhibition, primary screen, biochemical, Spectrum library (AID 1346200).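 Further: 100% = wells without compound and 0% = wells lacking enzyme.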 The conditions noted are these: malachite green pyrophosphate, A620, at 8 µM, stronger effect = lower value.
Consider `CCCCCCCCCCC[C@@H](C[C@H]1OC(=O)[C@H]1CCCCCC)OC(=O)[C@@H](CC(C)C)NC=O`, for which the activity remaining was 112%.

Turning to `COc1ccc(-c2oc3cc(O[C@H]4O[C@H](CO)[C@@H](O)[C@H](O)[C@H]4O)c(OC)c(O)c3c(=O)c2OC)cc1O`, the activity remaining is 77.6%.

For the compound `COc1c(O)cc2c(-c3ccccc3)cc(=O)oc2c1OC`, the activity remaining was 130%.

Regarding `O=C(O)c1nc2cc(Cl)c(Cl)cc2[nH]c1=O`, the activity remaining is 92.7%.

As for `Oc1cc(O)c2c(c1)O[C@H](c1ccc(O)c(O)c1)[C@H](O)C2`, the activity remaining is 99.8%.

Consider `Nc1c2ccccc2nc2ccccc12`, for which the activity remaining is 118%.

Turning to `CCOc1ccc(Cc2nccc3cc(OCC)c(OCC)cc23)cc1OCC`, the activity remaining is 109%.

In the case of `CN1CCN(C(c2ccccc2)c2ccccc2)CC1`, the activity remaining is 113%.

Consider `CC(=O)O[C@H]1C[C@@H](OC(C)=O)C(C)(C)C2C[C@@H](OC(C)=O)[C@@]3(C)C4=CC(=O)O[C@@H](c5ccoc5)[C@]4(C)CCC3[C@]21C` (stereo partly specified), for which the activity remaining is 102%.

`CC(=O)OCC(CCn1cnc2cnc(N)nc21)COC(C)=O`: the activity remaining was 121%.

As to `O=c1[nH]c2cc(Cl)c(Cl)cc2[nH]c1=O`, the activity remaining was 121%.

Consider `C/C=C(/C(=C/C)c1ccc(O)cc1)c1ccc(O)cc1`, for which the activity remaining was 115%.

As to `C[C@H](CC(=O)C(O)C(C)(C)O)[C@H]1C(=O)C[C@@]2(C)C3=CCC4C(C)(C)[C@@H](O[C@@H]5OC[C@@H](O)[C@H](O)[C@H]5O)CC[C@@]45C[C@@]35[C@@H](O)C[C@]12C` (stereo partly specified), the activity remaining is 109%.

Take `C=CC[C@@H]1/C=C(\C)C[C@H](C)C[C@H](OC)[C@H]2O[C@@](O)(C(=O)C(=O)N3CCCC[C@H]3C(=O)O[C@H](/C(C)=C/[C@@H]3CC[C@@H](O)[C@H](OC)C3)[C@H](C)[C@@H](O)CC1=O)[C@H](C)C[C@@H]2OC`: the activity remaining is 105%.

As for `O=C(Cc1cccs1)NC1C(=O)N2C(C(=O)[O-])=C(C[n+]3ccccc3)CSC12` (stereo unspecified), the activity remaining was 109%.

Take `Cc1cc(=O)c2c(O)c(C)c(O)cc2o1`: the activity remaining is 108%.

In the case of `CC(=O)OC[C@H]1O[C@@H](Oc2cc(OC(C)=O)c3c(=O)cc(-c4ccc(OC(C)=O)cc4)oc3c2)[C@H](OC(C)=O)[C@@H](OC(C)=O)[C@@H]1OC(C)=O`, the activity remaining was 92.5%.

Consider `COC1=C(O)C(=O)c2c(cc3oc(C(C)=O)c(O)c3c2O)C1=O`, for which the activity remaining was 108%.

For the compound `CC(=O)N[C@@H](CCC(=O)O)C(=O)O`, the activity remaining is 92.3%.

For the compound `O=C(Nc1ccc(C(=O)O)c(O)c1)c1ccccc1`, the activity remaining was 89.3%.

Regarding `CC(C)c1c(C(=O)c2ccccc2)c(-c2ccccc2)c(-c2ccc(F)cc2)n1CC[C@@H](O)C[C@@H](O)CC(=O)O`, the activity remaining was 116%.

Take `COc1ccc2ccc(=O)oc2c1CC=C(C)C`: the activity remaining is 106%.

In the case of `NS(=O)(=O)c1cc2c(cc1C(F)(F)F)NC(Cc1ccccc1)NS2(=O)=O` (stereo unspecified), the activity remaining was 98.7%.

For the compound `OCc1ccccc1O`, the activity remaining was 115%.

Regarding `O=C(O)c1cc(=O)c2cccc(O)c2[nH]1`, the activity remaining was 97.3%.

As for `OCC(O)C(O)C(O)C(O)C(O)CO` (stereo unspecified), the activity remaining is 93%.

Take `Clc1ccc(C(Cn2ccnc2)OCc2ccsc2Cl)c(Cl)c1` (stereo unspecified): the activity remaining is 109%.

Consider `O=c1ccc2ccccc2o1`, for which the activity remaining was 124%.

For `C[C@H]1CC2C([C@@H](O)C[C@@]3(C)C2CC[C@]3(O)C(=O)CO)[C@@]2(C)C=CC(=O)C=C12` (stereo partly specified), the activity remaining is 115%.

Turning to `OC[C@H]1OC([S-])[C@H](O)[C@@H](O)[C@@H]1O.[Au+]` (stereo partly specified), the activity remaining was 109%.

`COC(=O)CCC(C)C1CCC2C3CC[C@@H]4C[C@H](O)CC[C@]4(C)C3C[C@H](O)[C@]12C` (stereo partly specified): the activity remaining is 120%.
